This passage reports Potency and outcome results from PubChem BioAssay (Tox21).

A short description of assay [1]: qHTS assay for small molecule agonists of the p53 signaling pathway (AID 651631; calls by dose curve; note: nearly all actives have a fitted effect of over 15% in size; note: potency is the fitted concentration of half-maximal effect). The method, boiled down:
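HCT-116 cells carrying a beta-lactamase reporter under p53 response elements were dosed with compound for 16 h at 37 °C. LiveBLAzer B/G FRET substrate was then added for 2 h at room temperature, and fluorescence intensity was read to detect pathway agonism.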
For orientation: In qHTS, concentration-response curves come from the screen itself.

Assay [2] is described as follows: qHTS assay for small molecules that induce genotoxicity in human embryonic kidney cells expressing luciferase-tagged ATAD5 (AID 651632). Note: nearly all actives have a fitted effect of over 15% in size. The method, boiled down: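 DMSO vehicle served as the control. HEK293T reporter cells, 16 hr at 37C, then 30 min Amplite at room temperature; ATAD5 induction is measured as luciferase activity.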
Assay [3] in a line: qHTS assay for small molecule agonists of the p53 signaling pathway - cell viability (AID 651633; calls by dose curve; note: nearly all actives have a fitted effect of over 30% in size; note: potency is the fitted concentration of half-maximal effect). The method in brief:
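p53RE-bla cells were treated with compound for 16 hours at 37 C. Cytotoxicity was then measured as CellTiter-Glo luminescence after 30 min at room temperature.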

Assay [4] is described as follows: qHTS assay for small molecules that induce genotoxicity in human embryonic kidney cells expressing luciferase-tagged ATAD5 - cell viability (AID 651634; calls by dose curve; note: nearly all actives have a fitted effect of over 25% in size; note: potency is the fitted concentration of half-maximal effect). The method in brief: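 Here HEK293T cells with the ATAD5 luciferase reporter are incubated with test compounds for 15.5 hr, and cytotoxicity is then gauged by measuring protease activity in live cells using fluorescence.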

The nature of assay [5]: qHTS assay for small molecule disruptors of the mitochondrial membrane potential - cell viability (AID 720634; calls by dose curve; note: nearly all actives have a fitted effect of over 20% in size; note: potency is the fitted concentration of half-maximal effect). The method in brief:
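Viability of HepG2 cells is scored from ATP content by luminescence; cells are exposed to compound for 1 hr at 37 C and 5% CO2, then dosed with m-MPI dye before the CellTiter-Glo reagent.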

Assay [6] can be described thus: qHTS assay to test for compound auto fluorescence at 590 nm (red) in HepG2 cells (AID 720674). The method in brief:
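Fluorescence at 590 nm emission following 540 nm excitation was recorded from HepG2 wells one hour after compound transfer, with DMSO-only wells as vehicle and Rose Bengal sodium equivalency as the scale.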

Assay [7] can be described thus: qHTS assay to test for compound auto fluorescence at 535 nm (green) in HepG2 cells (AID 720675).
Assay [8] in a line: qHTS assay to test for compound auto fluorescence at 460 nm (blue) in HEK293 cells (AID 720678). The method, boiled down:
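Cells were seeded and left to adhere for 4-5 hr at 37C. Compounds were then pin-transferred. After an overnight incubation at 37C under 5% CO2, intrinsic fluorescence at 405/460 nm was measured and referenced to triamterene.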

Assay [9] is described as follows: qHTS assay to test for compound auto fluorescence at 590 nm (red) in HEK293 cells (AID 720679). The method in brief:
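Each well held 2,000 HEK293 cells in medium containing 10% dialyzed FBS. Following 4-5 hr attachment at 37C, 23 nL test compound or DMSO was added; plates sat overnight, and red fluorescence (540/590nm) was recorded.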

Assay [10] in a line: qHTS assay for small molecule disruptors of the mitochondrial membrane potential (AID 720635). Note: potency is the fitted concentration of half-maximal effect. The method in brief: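 HepG2 cells exposed to compound 1 hr at 37C, then Mito-MPS dye 30 min. Ratio read of aggregate (540/590 nm) versus monomer (490/535 nm) fluorescence.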

Where “and” joins values, the source holds several entries; their conditions need not be identical. Equal values may be shown once. Records with an inconclusive call do not appear. Some structures have more than one record in an assay (separate samples or runs), and their calls can disagree. Calls of active or inactive are those of the source. Unless noted, calls come from the whole dose curve; as a rule, active = well fitted curve in the direction sought with a large enough effect in the repeat runs; inconclusive = weak or mixed curves; inactive = no such curve, though single readings can be large; an effect the other way counts as inactive or inconclusive.

With `CCCC[N+]1(C)CCCC1`, the Potency entry in assay [1], in assay [3], in assay [4] and in assay [5] was “inactive” in each case. Moreover, the result in assay [2], in assay [6], in [7], in [8] and in assay [9] was inactive.
Consider `CCC(=O)C(CC(C)N(C)C)(c1ccccc1)c1ccccc1` (stereo not given), for which the Potency result in [1], in [3], in [4], in assay [5] and in assay [10] was “inactive” each time. In addition, the outcome in assay [2], in [6], in assay [7], in assay [8] and in [9] was inactive.
For the molecule `COP(=O)(OC)OC=C(Cl)Cl`, the call in assay [2], in [7], in assay [8] and in [9] was inactive. Further, the Potency result in assay [3], in assay [4], in assay [5] and in [10] was “inactive” in each case.
For the molecule `O=[N+]([O-])c1ccccc1O`, the Potency entry in [1], in assay [3], in [4], in assay [5] and in assay [10] was “inactive” each time. The outcome in assay [2], in assay [7], in assay [8] and in [9] was inactive.
On to `COc1ccc(N)cc1`, for which the Potency entry in assay [1], in [3], in assay [4] and in [5] was “inactive” each time. The outcome in [2], in assay [7], in assay [8] and in assay [9] was inactive.
`C1CCC(NC2CCCCC2)CC1`: the Potency result in assay [1], in [3], in assay [4] and in assay [5] was “inactive” in each case. Further, the outcome in [2], in assay [6], in assay [7], in assay [8] and in assay [9] was inactive.
For `O=P1(N(CCCl)CCCl)NCCCO1` (stereo not given), the Potency result in [1], in assay [3], in assay [4] and in assay [5] was “inactive” throughout. Further, the molecule was classed as inactive in assay [2], in [6], in assay [7], in assay [8] and in [9].
With `O=C(O)CC(O)(CC(=O)O)C(=O)O`, the Potency result in assay [1], in assay [3], in assay [4] and in assay [5] was “inactive” throughout. For the same molecule, the result in assay [2], in assay [7], in assay [8] and in assay [9] was inactive.
On to `OCCOc1ccccc1`, for which the Potency result in assay [1], in assay [3], in [4], in [5] and in [10] was “inactive” in each case. For the same molecule, the result in [2], in assay [7], in [8] and in [9] was inactive.
For the molecule `CCOP(=S)(OCC)Oc1ccc2c(C)c(Cl)c(=O)oc2c1`, the Potency result in [1], in [3] and in [4] was “inactive” throughout. The Potency result in [5] was “inactive and 24.3 µM (active)”. The molecule was classed as inactive in assay [7], in assay [8] and in [9].
For `COP(=O)(OC)C(O)C(Cl)(Cl)Cl` (stereo not given), the Potency result in assay [1], in [3], in assay [4], in assay [5] and in assay [10] was “inactive” each time. Also, the result in assay [2], in assay [6], in [7], in assay [8] and in assay [9] was inactive.
Take `CCCCCCCCCCCCCCCCn1cc[n+](C)c1`: in assay [1], the Potency result was “inactive”. Moreover, the call in assay [2], in assay [6], in [7], in assay [8] and in assay [9] was inactive. For the same molecule, the Potency in [3] was 27.9 µM (active) and 69.2 µM (active) and 30.7 µM (active).
As for `CC(=O)[O][Hg][c]1ccccc1`, the Potency in [1] is 596 nM (active) and 762 nM (active) and 1.22 µM (active); in [3] it was 473 nM (active) and 382 nM (active) and 386 nM (active); in assay [4], 1.68 µM (active) and 606 nM (active) and 1.37 µM (active); in assay [5], 5.31 µM (active) and 1.21 µM (active) and 2.43 µM (active); in assay [10] it was 4.73 µM (active) and 1.08 µM (active) and 1.93 µM (active). In addition, the molecule was called inactive in [2], in [6], in [7], in [8] and in assay [9].
Take `COCC(=O)N(c1c(C)cccc1C)C(C)C(=O)OC` (stereo not given): the Potency result in [1], in assay [3], in assay [4] and in [5] was “inactive” in each case. In addition, the call in assay [2], in [7], in assay [8] and in assay [9] was inactive.
On to `C[C@]12CCC(=O)C=C1CC[C@@H]1[C@@H]2CC[C@]2(C)C(=O)CC[C@@H]12`, for which the Potency entry in [1], in assay [3], in assay [4] and in assay [5] was “inactive” in each case. In addition, the outcome in [2], in [6], in assay [7], in assay [8] and in assay [9] was inactive.
Turning to `Nc1ccc(-c2ccc(N)cc2)cc1`, the Potency result in assay [1], in assay [3], in assay [4] and in [5] was “inactive” throughout. The outcome in assay [2], in assay [6], in assay [7], in assay [8] and in assay [9] was inactive.
As for `Oc1ccccc1-c1ccccc1`, the Potency result in assay [1], in [3], in [4] and in assay [5] was “inactive” each time. Moreover, the call in assay [2], in [7], in [8] and in assay [9] was inactive.
Turning to `CCCC[n+]1cccc(C)c1`, the Potency result in [1], in assay [3], in assay [4] and in assay [5] was “inactive” throughout. Also, the molecule was called inactive in assay [2], in assay [7], in [8] and in assay [9].
Regarding `CCCCCCCCCCCCCC[P+](CCCCCC)(CCCCCC)CCCCCC`, the result in [2], in assay [7], in assay [8] and in assay [9] was inactive. The Potency in assay [3] was 15.4 µM (active) and 19.5 µM (active) and inactive; in assay [4] it was 27.4 µM (active) and 24.5 µM (active); in assay [5], 30.8 µM (active) and 24.5 µM (active) and 1.72 µM (active); in [10], 434 nM (active) and 616 nM (active) and 273 nM (active).
Take `Nc1ccccc1`: the Potency entry in assay [1], in assay [3], in assay [4] and in assay [5] was “inactive” in each case. In addition, the call in assay [2], in assay [6], in [7], in [8] and in [9] was inactive.
For `N#CS`, the Potency result in assay [1], in assay [3], in assay [4], in assay [5] and in [10] was “inactive” each time. In addition, the outcome in assay [6], in assay [7], in assay [8] and in assay [9] was inactive.
With `Nc1ccc(-c2ccc(N)c(Cl)c2)cc1Cl`, the Potency is 9.74 µM (active) and 12.8 µM (active) and 21.7 µM (active) in assay [1]; 54.8 µM (active) and inactive in assay [3]; 54.8 µM (active) and 57 µM (active) and 54.5 µM (active) in assay [4]; 27.4 µM (active) and 50.8 µM (active) and 34.4 µM (active) in assay [5]. The molecule was called inactive in assay [2], in assay [7], in assay [8] and in [9].
As for `CNC`, the Potency entry in [1], in assay [3] and in assay [5] was “inactive” throughout. Besides, the molecule was classed as inactive in assay [7], in assay [8] and in assay [9].
For the molecule `CCCCCCn1cc[n+](C)c1`, the result in assay [2], in [7], in assay [8] and in assay [9] was inactive. Further, the Potency result in assay [3], in assay [4] and in assay [5] was “inactive” each time. Also, in assay [10], the Potency was 11 µM (active) and 24.5 µM (active) and 22.2 µM (active).
On to `O=C(O)C(Cl)(Cl)Cl`, for which the Potency result in assay [1], in assay [3], in assay [4], in [5] and in assay [10] was “inactive” throughout. Also, the molecule was classed as inactive in assay [2], in assay [7], in [8] and in assay [9].
With `Cc1cc(-c2ccc(N)c(C)c2)ccc1N`, the Potency result in assay [1], in assay [3], in assay [4] and in [5] was “inactive” each time. The call in [2], in [6], in [7], in [8] and in assay [9] was inactive.
For `CCNc1nc(Cl)nc(NCC)n1`, the Potency result in assay [1], in assay [3], in assay [4] and in [5] was “inactive” in each case. Besides, the result in assay [2], in [7], in assay [8] and in assay [9] was inactive.
As to `Cc1cc(Cl)ccc1OCC(=O)O`, the Potency result in assay [1], in assay [3], in assay [4] and in [5] was “inactive” each time. Also, the molecule was classed as inactive in assay [2], in assay [6], in assay [7], in assay [8] and in [9].
For the molecule `O=C(O)COc1ccc(Cl)cc1Cl`, the Potency entry in [1], in assay [3], in assay [4] and in [5] was “inactive” in each case. The molecule was called inactive in assay [7], in assay [8] and in [9].
